# From PubChem BioAssay
# Results filed as inconclusive are left out. Active and inactive are the calls of the source.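 The calls were made as follows, unless noted: active = inhibition above 54%, about 3 SD of non-fluorescent compounds; inactive = the rest.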
# Key:
# [1] = yeast TOR pathway RPL19A-GFP modulators, primary screen, cell-based, S. cerevisiae, multiplex flow cytometry (AID 1862; in the data active = percent of DMSO control GFP below about 86%;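 also: lower values mimic rapamycin by blocking the RPL19A rise seen in DMSO cells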); conditions: S. cerevisiae RPL19A-GFP strain, flow cytometry fluorescence, 3 h; at 10 µM; stronger effect = lower value
# [2] = modulators of MEP2-GFP levels in yeast, primary screen, S. cerevisiae, multiplex flow cytometry (AID 1867;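 active = GFP response, as percent of the DMSO control, above the screen-wide mean plus 3 SD, about 139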;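 also: median GFP channel fluorescence of barcode-gated MEP2-GFP cells measured by flow cytometry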); conditions: S. cerevisiae MEP2-GFP strain, 3 h, at 10 µM, stronger effect = higher value, 100% means same as DMSO wells
# [3] = modulators of CIT2-GFP expression in yeast, primary screen, S. cerevisiae, GFP fusion, multiplex flow cytometry (AID 1870;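 active = percent response above a set limit, the screen-wide mean plus 3 SD, cut at about 130% in these data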;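 also: barcoded CIT2-GFP strain pooled with four other GFP strains with rapamycin as positive control; median GFP fluorescence per well over plate mean of DMSO wells so 100% = DMSO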); conditions: 3 h, at 10 µM, stronger effect = higher value
# [4] = modulators of LAP4-GFP expression in yeast, primary screen, S. cerevisiae, multiplex flow cytometry (AID 1873;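 active = GFP signal, as percent of the solvent control, above the screen mean plus 3 SD, about 149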); conditions: 3 h, at 10 µM, stronger effect = higher value
# [5] = modulators of AGP1-GFP expression in yeast TOR pathway, primary screen, cell-based, multiplex flow cytometry, S. cerevisiae (AID 1887;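 active = GFP signal above the screen-wide mean plus 3 SD, that is over about 124.5% of the solvent control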;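 also: AGP1-GFP fusion strain of S. cerevisiae within a five-strain barcoded multiplex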); conditions: 3 h, at 10 µM, stronger effect = higher value
# [6] = inhibitors of CD8+ T cell-vesicle binding, pilot screen, LFA-1/ICAM-1 modulator project, MLPCN validation set, flow cytometry (AID 2523;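 active = response below a set limit, under 55% cells CD8-positive and vesicle-bound, and CD8 cells' 90th-percentile brightness under 279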;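 as to vesicle binding response: mean PE anti-B7-1 fluorescence of CD8+ cells relative to row control; 100% = QL9-loaded vesicles with DMSO vehicle in the same plate row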); conditions: 2C mouse CD8+ T cells, at 7 µM, stronger effect = lower value; double positive events: measured here: CD8+/vesicle+ event percentage
# [7] = biological target: Integrin beta-1 (Homo sapiens) + Integrin alpha-4 (Homo sapiens) (UniProt P13612+P05556); test: inhibition of HUTS-21 binding to VLA-4, pilot screen, VLA-4 allosteric modulator project, U937 cells, HUTS-21 mAb, flow cytometry, validation set (AID 2674;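 active = inhibition above 50%, about 3 SD of the validation set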;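 also: antibody binding induced by the VLA-4 ligand LDV present at three times its Kd; 0% = LDV ligand with antibody and no compound and 100% = antibody without LDV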); conditions: HUTS-21 LIBS mAb binding, at 6.7 µM, stronger effect = higher value, binding induced by LDV ligand
# [8] = superoxide lowering in aged yeast cells, pilot screen, validation compound set (AID 2706;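 active = superoxide response below 65% of plate, a cut near 3 SD across the whole screen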;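 also: yeast exposed to compound for one week at 30 degrees C before staining; 100% = mean of all compound wells on the same plate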); conditions: S. cerevisiae aging, superoxide DHE fluorescence; at 10 µM; stronger effect = lower value
# [9] = biological target: Beta-adrenergic receptor kinase 1 (Homo sapiens) (UniProt P25098); test: GRK2 binders displacing RNA aptamer, biochemical, validation, human GRK2, bead flow cytometry (AID 488806;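 active = aptamer binding inhibition above 30%, about 3 SD of noise from non-fluorescent compounds; inactive = inhibition at or below 30%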); conditions: bead-bound GRK2, FAM-aptamer displacement, at 10 µM, stronger effect = higher value
# [10] = biological target: Beta-2 adrenergic receptor (Homo sapiens) (UniProt P07550); test: beta2AR agonists driving receptor internalization, pilot screen, cell-based, FAP fluorogen, flow cytometry, validation set (AID 504459;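 active = percent response above 42, roughly 3 SD of non-fluorescent test compounds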;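 also: agonist-driven loss of surface beta2AR via internalization measured by FAP dye flow cytometry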); conditions: Am2.2-beta2AR cells, FAP surface receptor flow cytometry; at 10 µM; stronger effect = higher value
# [11] = biological target: AP-2 complex subunit beta (Homo sapiens) (UniProt P63010); test: inhibitors of arrestin peptide binding to AP2, pilot screen, biochemical, validation set, GST-AP2 beads, flow cytometry (AID 504541); conditions: FITC arrestin peptide, at 10 µM, stronger effect = higher value, AP2 beta2 appendage fragment, R879A mutant;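 also: AP2 carries R879A mutation and is captured from E. coli lysate; bead-bound FITC arrestin peptide fluorescence measuring arrestin peptide binding to AP2; 0% = DMSO wells and 100% = excess unlabeled arrestin peptide control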
# [12] = yeast V-ATPase proton transport modulators, S. cerevisiae, pHLuorin, HTS validation (AID 504600; in the data active = response above about 15%;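 also: plate controls were DMSO for no effect and reference compound for full effect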); conditions: S. cerevisiae pHLuorin cytosolic pH, at 10 µM, stronger effect = higher value
# [13] = tested on: anti-desmoglein-3 scFv antibody binding to human DSG3; test: inhibitors of anti-DSG3 scFv binding to DSG3, pilot screen, biochemical, validation compound set, bead-based, flow cytometry (AID 588368;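 active = binding below the plate cutoff, the plate median minus 3 SD, with a reading above zero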;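 also: signal is the median channel fluorescence of bead-bound GFP antibody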); conditions: Protein G beads, DSG3-Fc, scFv-GFP binding, at 10 µM, stronger effect = lower value
# [14] = inhibitors of fungal efflux pumps CDR1, CDR2, MDR1, pilot screen, validation compound set, multiplex, phenotypic (AID 588506;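 active = efflux inhibition above 0.42, the validation set average plus 4 SD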;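 also: Nile Red retained in cells so higher fluorescence means more efflux inhibition; 0 = negative control wells and 1 = enniatin B 25 µM full block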); conditions: S. cerevisiae pump-expressing triplex, Nile Red efflux flow cytometry; at 10 µM; stronger effect = higher value; the pumps come from Candida albicans
# [15] = biological target: ATP-binding cassette sub-family B member 6 (Homo sapiens) (UniProt Q9NP58); test: ABCB6 transporter inhibitors, pilot screen, K562-ABCB6 cells, flow cytometry, validation set (AID 588550;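 active = inhibition above the screen-wide mean plus 3 SD, about 51%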;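 also: 0% = DMSO wells and 100% = benzethonium chloride 70 µM positive control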); conditions: K562-ABCB6 porphyrin accumulation, 1 h, at 10 µM, stronger effect = higher value
# [16] = promoters of myeloid differentiation in arrested cells, primary screen, cell-based, GFP/MAC1 double positive, flow cytometry, validation set (AID 588685;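 active = differentiation response of at least 50%, scaled between solvent and reference control, from cells with both markers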;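 also: compound exposure lasts four days before antibody staining and flow analysis; 0% = DMSO wells and 100% = 5 µM fulvestrant positive control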); conditions: ER-HoxA9 marrow cells, stronger effect = higher value, normalized: vehicle 0, fulvestrant 100
# Sequence of Beta-adrenergic receptor kinase 1 (Homo sapiens) (P25098 whole entry, looked up): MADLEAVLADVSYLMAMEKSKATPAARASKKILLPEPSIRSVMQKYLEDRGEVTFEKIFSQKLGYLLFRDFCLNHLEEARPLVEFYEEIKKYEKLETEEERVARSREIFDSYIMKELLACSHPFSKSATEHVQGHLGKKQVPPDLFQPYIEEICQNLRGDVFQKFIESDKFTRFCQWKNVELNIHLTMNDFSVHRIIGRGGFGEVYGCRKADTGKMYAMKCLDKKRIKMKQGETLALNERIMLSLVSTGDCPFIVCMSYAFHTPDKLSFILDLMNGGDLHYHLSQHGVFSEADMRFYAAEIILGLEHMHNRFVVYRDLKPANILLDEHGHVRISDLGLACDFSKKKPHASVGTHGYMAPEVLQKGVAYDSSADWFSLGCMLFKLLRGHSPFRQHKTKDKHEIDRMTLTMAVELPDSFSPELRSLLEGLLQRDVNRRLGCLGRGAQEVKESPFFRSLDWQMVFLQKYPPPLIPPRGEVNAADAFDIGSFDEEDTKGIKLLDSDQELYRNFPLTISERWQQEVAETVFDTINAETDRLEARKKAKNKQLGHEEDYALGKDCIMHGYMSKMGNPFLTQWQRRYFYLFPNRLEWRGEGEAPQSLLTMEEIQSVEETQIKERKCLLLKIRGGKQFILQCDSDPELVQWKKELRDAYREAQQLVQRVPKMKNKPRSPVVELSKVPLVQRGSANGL
# Sequence of Integrin beta-1 (Homo sapiens) + Integrin alpha-4 (Homo sapiens) (P05556 whole entry, looked up): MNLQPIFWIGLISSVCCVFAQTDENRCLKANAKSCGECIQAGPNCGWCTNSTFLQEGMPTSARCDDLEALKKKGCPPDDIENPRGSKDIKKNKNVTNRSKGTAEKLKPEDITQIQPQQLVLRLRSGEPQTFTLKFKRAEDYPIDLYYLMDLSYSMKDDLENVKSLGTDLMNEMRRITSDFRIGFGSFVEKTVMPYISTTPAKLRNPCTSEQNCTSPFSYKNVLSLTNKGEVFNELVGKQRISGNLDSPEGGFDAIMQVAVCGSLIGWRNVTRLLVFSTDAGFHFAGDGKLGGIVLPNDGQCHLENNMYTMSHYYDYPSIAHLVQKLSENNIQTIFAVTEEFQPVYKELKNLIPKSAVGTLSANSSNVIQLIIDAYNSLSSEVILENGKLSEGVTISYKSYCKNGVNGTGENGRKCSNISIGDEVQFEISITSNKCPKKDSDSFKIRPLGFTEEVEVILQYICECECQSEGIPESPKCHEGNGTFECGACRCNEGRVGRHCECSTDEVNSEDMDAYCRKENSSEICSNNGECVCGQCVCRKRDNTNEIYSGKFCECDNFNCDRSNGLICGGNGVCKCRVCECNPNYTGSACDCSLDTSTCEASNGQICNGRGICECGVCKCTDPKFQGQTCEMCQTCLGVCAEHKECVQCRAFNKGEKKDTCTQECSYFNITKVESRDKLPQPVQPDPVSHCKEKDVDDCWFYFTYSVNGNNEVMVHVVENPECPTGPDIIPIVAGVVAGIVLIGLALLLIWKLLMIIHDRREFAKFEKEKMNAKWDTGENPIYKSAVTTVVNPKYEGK
# Sequence of Integrin beta-1 (Homo sapiens) + Integrin alpha-4 (Homo sapiens) (P13612 whole entry, looked up): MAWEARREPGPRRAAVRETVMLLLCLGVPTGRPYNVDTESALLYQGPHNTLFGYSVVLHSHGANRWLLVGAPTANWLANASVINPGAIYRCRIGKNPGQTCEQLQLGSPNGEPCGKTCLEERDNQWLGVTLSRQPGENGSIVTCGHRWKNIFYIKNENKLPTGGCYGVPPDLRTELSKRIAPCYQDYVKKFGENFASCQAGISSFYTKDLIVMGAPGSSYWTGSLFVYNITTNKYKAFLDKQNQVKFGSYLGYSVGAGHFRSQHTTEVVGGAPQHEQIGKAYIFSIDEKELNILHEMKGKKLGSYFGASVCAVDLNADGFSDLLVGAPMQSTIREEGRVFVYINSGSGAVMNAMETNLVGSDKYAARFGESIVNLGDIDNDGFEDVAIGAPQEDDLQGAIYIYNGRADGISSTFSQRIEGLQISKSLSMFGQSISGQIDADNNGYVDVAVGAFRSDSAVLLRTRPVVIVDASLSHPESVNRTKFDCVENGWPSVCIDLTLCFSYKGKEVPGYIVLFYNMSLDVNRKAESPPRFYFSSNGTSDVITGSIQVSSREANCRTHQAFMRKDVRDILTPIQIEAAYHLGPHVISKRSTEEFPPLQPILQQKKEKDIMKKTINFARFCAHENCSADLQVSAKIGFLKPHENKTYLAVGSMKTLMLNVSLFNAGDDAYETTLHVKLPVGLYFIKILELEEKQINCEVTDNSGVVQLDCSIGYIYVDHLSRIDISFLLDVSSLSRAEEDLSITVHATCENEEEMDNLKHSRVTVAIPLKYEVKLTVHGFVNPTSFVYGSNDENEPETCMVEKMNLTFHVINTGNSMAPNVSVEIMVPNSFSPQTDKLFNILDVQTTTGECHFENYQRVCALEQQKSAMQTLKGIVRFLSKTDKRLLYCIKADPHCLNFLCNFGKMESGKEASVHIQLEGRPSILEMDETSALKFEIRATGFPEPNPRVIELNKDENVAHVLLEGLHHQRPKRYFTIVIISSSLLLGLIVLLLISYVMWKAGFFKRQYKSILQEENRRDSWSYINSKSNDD
# Sequence of AP-2 complex subunit beta (Homo sapiens) (P63010 whole entry, looked up, the tested form may be a part, one chain of several): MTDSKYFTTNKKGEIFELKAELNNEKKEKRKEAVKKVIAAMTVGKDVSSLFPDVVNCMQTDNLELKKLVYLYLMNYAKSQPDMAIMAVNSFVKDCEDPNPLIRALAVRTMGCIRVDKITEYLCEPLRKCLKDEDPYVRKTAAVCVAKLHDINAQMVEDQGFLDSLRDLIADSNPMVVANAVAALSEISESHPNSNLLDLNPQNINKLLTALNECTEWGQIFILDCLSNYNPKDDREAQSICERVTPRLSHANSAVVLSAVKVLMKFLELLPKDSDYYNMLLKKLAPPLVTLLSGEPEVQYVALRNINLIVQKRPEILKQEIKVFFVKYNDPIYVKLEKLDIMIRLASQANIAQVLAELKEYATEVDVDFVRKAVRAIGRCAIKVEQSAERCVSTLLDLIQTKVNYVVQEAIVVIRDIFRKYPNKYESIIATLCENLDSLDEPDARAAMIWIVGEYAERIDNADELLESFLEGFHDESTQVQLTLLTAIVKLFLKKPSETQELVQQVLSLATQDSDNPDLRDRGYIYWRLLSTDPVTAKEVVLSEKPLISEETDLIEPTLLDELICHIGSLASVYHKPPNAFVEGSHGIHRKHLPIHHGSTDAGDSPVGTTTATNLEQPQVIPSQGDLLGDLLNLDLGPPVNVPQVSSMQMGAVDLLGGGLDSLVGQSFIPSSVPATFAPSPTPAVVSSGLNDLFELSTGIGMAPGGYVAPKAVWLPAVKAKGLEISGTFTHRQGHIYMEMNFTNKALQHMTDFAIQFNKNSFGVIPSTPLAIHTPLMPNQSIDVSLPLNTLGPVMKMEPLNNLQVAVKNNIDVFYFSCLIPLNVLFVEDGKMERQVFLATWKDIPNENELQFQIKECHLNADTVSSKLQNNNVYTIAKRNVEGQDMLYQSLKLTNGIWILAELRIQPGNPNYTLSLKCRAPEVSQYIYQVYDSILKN
# Sequence of Beta-2 adrenergic receptor (Homo sapiens) (P07550 whole entry, looked up, the tested form may be a part): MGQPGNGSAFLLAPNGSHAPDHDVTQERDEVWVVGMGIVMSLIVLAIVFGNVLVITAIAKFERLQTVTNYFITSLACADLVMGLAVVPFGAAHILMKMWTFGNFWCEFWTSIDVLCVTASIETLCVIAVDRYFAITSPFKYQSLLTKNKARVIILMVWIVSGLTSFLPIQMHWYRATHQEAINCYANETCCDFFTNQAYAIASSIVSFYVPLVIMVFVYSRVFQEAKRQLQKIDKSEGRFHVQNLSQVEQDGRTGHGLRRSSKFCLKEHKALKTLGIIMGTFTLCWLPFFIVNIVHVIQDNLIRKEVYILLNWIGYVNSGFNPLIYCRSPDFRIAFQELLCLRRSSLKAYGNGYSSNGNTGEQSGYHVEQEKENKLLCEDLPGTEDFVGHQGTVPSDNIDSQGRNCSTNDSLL
# Sequence of ATP-binding cassette sub-family B member 6 (Homo sapiens) (Q9NP58 whole entry, looked up): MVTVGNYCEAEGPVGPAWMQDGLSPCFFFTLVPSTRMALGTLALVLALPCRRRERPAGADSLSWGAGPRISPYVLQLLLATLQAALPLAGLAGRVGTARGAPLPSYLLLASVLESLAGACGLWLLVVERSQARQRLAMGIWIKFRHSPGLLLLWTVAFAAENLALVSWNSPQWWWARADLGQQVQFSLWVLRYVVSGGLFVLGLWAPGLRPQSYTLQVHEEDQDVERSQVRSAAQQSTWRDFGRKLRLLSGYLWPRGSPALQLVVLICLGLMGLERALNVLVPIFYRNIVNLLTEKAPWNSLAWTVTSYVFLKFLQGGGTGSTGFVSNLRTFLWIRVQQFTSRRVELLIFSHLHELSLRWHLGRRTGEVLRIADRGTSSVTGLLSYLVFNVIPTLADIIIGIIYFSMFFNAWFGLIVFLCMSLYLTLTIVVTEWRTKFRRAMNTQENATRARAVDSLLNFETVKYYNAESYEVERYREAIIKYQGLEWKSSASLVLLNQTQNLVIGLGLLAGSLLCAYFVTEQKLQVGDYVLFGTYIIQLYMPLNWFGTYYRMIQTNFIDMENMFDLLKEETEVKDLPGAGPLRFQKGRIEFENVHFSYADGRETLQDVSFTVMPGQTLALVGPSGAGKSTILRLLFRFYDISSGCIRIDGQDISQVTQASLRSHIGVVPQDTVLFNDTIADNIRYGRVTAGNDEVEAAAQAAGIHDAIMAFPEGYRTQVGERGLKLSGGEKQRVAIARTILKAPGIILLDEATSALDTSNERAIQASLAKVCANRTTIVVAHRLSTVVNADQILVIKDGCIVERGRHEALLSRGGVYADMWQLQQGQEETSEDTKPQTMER
SMILES,percent of DMSO control GFP [1],GFP response vs DMSO [2],percent response of DMSO control [3],GFP response vs DMSO [4],"GFP response, % of DMSO [5]",double positive events [6],vesicle binding response [6],inhibition [7],superoxide response (% of plate) [8],aptamer binding inhibition [9],response [10],inhibition [11],response [12],binding (% of control) [13],efflux inhibition (fraction of control) [14],inhibition [15],differentiation response [16]
CC1(C)C(=O)OC(C(=O)c2ccc(Cl)cc2)C(C)(C)C1=O (stereo not drawn),103% (inactive),90.9% (inactive),107% (inactive),97.3% (inactive),103% (inactive),66.1%,261% (inactive),-11.9% (inactive),104% (inactive),2% (inactive),-5.23% (inactive),-10.6% (inactive),-4.25% (inactive),99.3% (inactive),-0.01 (inactive),-4% (inactive),-4.64% (inactive)
Cc1ccc(/C=N/Nc2nc(C(C)(C)C)cs2)o1,103% (inactive),106% (inactive),95.8% (inactive),98.2% (inactive),97.8% (inactive),69.4%,302% (inactive),17.3% (inactive),80.8% (inactive),5% (inactive),4.35% (inactive),-1.54% (inactive),6.19% (inactive),102% (inactive),0.51 (active),114% (active),7.2% (inactive)
O=C(NCc1ccc(N2CCCC2=O)cc1)c1ccc(F)cc1,103% (inactive),106% (inactive),100% (inactive),99.5% (inactive),116% (inactive),62.5%,211% (inactive),17.6% (inactive),101% (inactive),3% (inactive),-6.33% (inactive),6.32% (inactive),-1.49% (inactive),107% (inactive),-0.04 (inactive),2% (inactive),1.91% (inactive)
CCN(CC)C(=O)c1sc(NC(=O)c2c(OC)cccc2OC)c(C#N)c1C,101% (inactive),98.7% (inactive),105% (inactive),88.2% (inactive),94.7% (inactive),66.7%,229% (inactive),1.59% (inactive),95.2% (inactive),4% (inactive),-1.95% (inactive),-5.78% (inactive),12% (inactive),97.3% (inactive),-0.025 (inactive),14% (inactive),5.67% (inactive)
c1ccc(CC2=NCCN2)cc1,104% (inactive),107% (inactive),100% (inactive),103% (inactive),102% (inactive),61.8%,181% (inactive),0% (inactive),101% (inactive),-2% (inactive),-7.37% (inactive),-16.6% (inactive),1.43% (inactive),98% (inactive),-0.07 (inactive),-5% (inactive),14.9% (inactive)
CC[N+]1(C)CC2CCC(C)(C1)C2(C)C (stereo not drawn),106% (inactive),104% (inactive),101% (inactive),96.5% (inactive),97.4% (inactive),59.7%,193% (inactive),11.9% (inactive),103% (inactive),5% (inactive),5% (inactive),11.5% (inactive),-4.32% (inactive),98% (inactive),-0.06 (inactive),7% (inactive),-21.6% (inactive)
COc1ccc(C2NCCC3(O)CCCCC23)c(OC)c1OC (stereo not drawn),98.8% (inactive),99.6% (inactive),93.9% (inactive),107% (inactive),97.4% (inactive),57.7%,199% (inactive),-11.3% (inactive),105% (inactive),1% (inactive),-8.95% (inactive),10.4% (inactive),-2.26% (inactive),102% (inactive),-0.06 (inactive),6% (inactive),-18.4% (inactive)
O=C(c1ccc(Cl)cc1)C1CCCN(C(=O)/C=C/c2ccccn2)C1 (stereo not drawn),92.4% (inactive),102% (inactive),97.7% (inactive),137% (inactive),115% (inactive),57.5%,280% (inactive),-1.12% (inactive),91.6% (inactive),-3% (inactive),-44.8% (inactive),-19.4% (inactive),2.11% (inactive),106% (inactive),0 (inactive),-2% (inactive),-1.05% (inactive)
O=C(OCCNC(=O)c1ccc2ccccc2n1)c1ccc(F)cc1,103% (inactive),110% (inactive),97.8% (inactive),87.4% (inactive),88.9% (inactive),58.4%,241% (inactive),2.66% (inactive),114% (inactive),0% (inactive),4.51% (inactive),2.3% (inactive),1.13% (inactive),99.2% (inactive),-0.04 (inactive),0% (inactive),8.06% (inactive)
Cc1ccc(S(=O)(=O)NC(=O)Nc2cc(C)ccc2F)cc1,102% (inactive),105% (inactive),93.1% (inactive),82.2% (inactive),96.5% (inactive),62.3%,1090% (inactive),2.66% (inactive),110% (inactive),2% (inactive),-5.23% (inactive),56.9% (active),-3.86% (inactive),92.9% (inactive),0.64 (active),-2% (inactive),34.5% (inactive)
O=C(Cc1ccccc1[N+](=O)[O-])NCCCN1CCOCC1,101% (inactive),101% (inactive),96.4% (inactive),107% (inactive),107% (inactive),63.1%,426% (inactive),-4.52% (inactive),113% (inactive),1% (inactive),-20% (inactive),-4.04% (inactive),0.45% (inactive),99.9% (inactive),0 (inactive),2% (inactive),-5.97% (inactive)
Nc1ccc(-c2nc3ncccc3o2)c(Cl)c1,97.8% (inactive),103% (inactive),97.7% (inactive),112% (inactive),98.6% (inactive),56.7%,243% (inactive),-15.4% (inactive),118% (inactive),0% (inactive),0.9% (inactive),-5.26% (inactive),61.4% (active),103% (inactive),0.15 (inactive),6% (inactive),4% (inactive)
COc1ccc2c3c([nH]c2c1)C1(NCC3)C(=O)Nc2ccccc21 (stereo not drawn),95.4% (inactive),105% (inactive),89.1% (inactive),103% (inactive),101% (inactive),59.5%,175% (inactive),-15.4% (inactive),97.3% (inactive),0% (inactive),-10.9% (inactive),10.3% (inactive),-0.21% (inactive),97.6% (inactive),0.05 (inactive),-6% (inactive),10.4% (inactive)
CCc1ccc(CN(C)Cc2nc(Cc3ccccc3)no2)nc1,105% (inactive),99.6% (inactive),103% (inactive),112% (inactive),112% (inactive),59.8%,160% (inactive),0.59% (inactive),101% (inactive),4% (inactive),-25% (inactive),1.57% (inactive),-11.6% (inactive),97.3% (inactive),-0.04 (inactive),-5% (inactive),14.7% (inactive)
CCC1CCc2c(sc(NC(=O)c3cccnc3)c2C(N)=O)C1 (stereo not drawn),97.6% (inactive),102% (inactive),96.4% (inactive),108% (inactive),107% (inactive),64.4%,252% (inactive),-38.6% (inactive),99.6% (inactive),7% (inactive),-24.4% (inactive),5.47% (inactive),-30.9% (inactive),98.3% (inactive),-0.09 (inactive),14% (inactive),38.4% (inactive)
CC1(C)CC(=O)C2=C(C1)c1c(ccc3ccccc13)NC2c1ccco1 (stereo not drawn),98.8% (inactive),105% (inactive),93.9% (inactive),123% (inactive),99.5% (inactive),57%,182% (inactive),-8.62% (inactive),107% (inactive),6% (inactive),14.4% (inactive),13.8% (inactive),1.12% (inactive),104% (inactive),-0.06 (inactive),3% (inactive),28% (inactive)
C[N+]1(C2CCC3CCCC2C3O)CCCCC1 (stereo not drawn),108% (inactive),100% (inactive),115% (inactive),82.8% (inactive),103% (inactive),64.9%,326% (inactive),-2.53% (inactive),94.2% (inactive),1% (inactive),-9.71% (inactive),-10.4% (inactive),3.03% (inactive),99.3% (inactive),-0.1 (inactive),32% (inactive),4.15% (inactive)
O=C(CCc1ccccc1)Nc1ccccc1C(F)(F)F,103% (inactive),105% (inactive),107% (inactive),94.7% (inactive),103% (inactive),64.1%,240% (inactive),2.66% (inactive),96.3% (inactive),1% (inactive),-5.39% (inactive),-5.17% (inactive),2.37% (inactive),100% (inactive),0.18 (inactive),-2% (inactive),0.24% (inactive)
CCC(NC(C)C)C(O)c1ccc(O)c(O)c1 (stereo not drawn),103% (inactive),102% (inactive),100% (inactive),104% (inactive),112% (inactive),60.7%,170% (inactive),-11.3% (inactive),86.8% (inactive),4% (inactive),46% (active),-1.15% (inactive),0.42% (inactive),105% (inactive),-0.04 (inactive),2% (inactive),-0.06% (inactive)
